Screens as filed in PubChem.
Exocytosis inh: lytic granule exocytosis inhibition; hit rate 0.66% among 360,000; TALL-104 LAMP-1 surface exposure, flow cytometry; cells stimulated with thapsigargin and PMA; inhibition, % at 10 µM;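 active = inhibition above about 55%, limit read from the data; inconclusive = no clear call, values can overlap the other calls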
beta cell repl: induces beta-cell replication in MIN6 cells; MIN6 cells proliferation, ATPlite luminescence, 48 h; cells starved in 0.2% serum; 100% = growth in 10% serum; proliferation, % at 10 µM; hit rate 0.29% among 330,000; AID 2380;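 active = compounds whose signal lies at least 3.5 SD above the mean of all wells on their plate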
PfM18AAP inh: blocks P. falciparum M18 aspartyl aminopeptidase; recombinant PfM18AAP, H-Glu-NHMec fluorogenic cleavage; inhibition, % at 7.35 µM; hit rate 1.2% among 290,000; AID 1822;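 active = inhibition above the campaign mean inhibition over all tested compounds plus 3 SD, cut at about 28% in these data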
SMARCA2 act: activators of SMARCA2 function. hit rate 1% among 370,000. MG213 cells, MMTV-luciferase reporter, dexamethasone, overnight. activation, % at 9.1 µM; in the data active = activation above about 7.8%
GASC-1 inh: human JMJD2C demethylase inhibition; GST-JMJD2C(1-420) H3K9me3 demethylation, DELFIA europium; inhibition, % at 2.35 µM; Q9H3R0; hit rate 0.069% among 330,000;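 active = more than half of a compound's replicate wells show inhibition beyond 50%, single wells judged on their own value; inconclusive = some, but no more than half, of replicates pass 50% inhibition; inactive = no replicate passes 50% inhibition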;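 also: signal counts dimethyl H3K9 product captured on neutravidin plate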
Target sequence (Q9H3R0 1-420 limits assumed): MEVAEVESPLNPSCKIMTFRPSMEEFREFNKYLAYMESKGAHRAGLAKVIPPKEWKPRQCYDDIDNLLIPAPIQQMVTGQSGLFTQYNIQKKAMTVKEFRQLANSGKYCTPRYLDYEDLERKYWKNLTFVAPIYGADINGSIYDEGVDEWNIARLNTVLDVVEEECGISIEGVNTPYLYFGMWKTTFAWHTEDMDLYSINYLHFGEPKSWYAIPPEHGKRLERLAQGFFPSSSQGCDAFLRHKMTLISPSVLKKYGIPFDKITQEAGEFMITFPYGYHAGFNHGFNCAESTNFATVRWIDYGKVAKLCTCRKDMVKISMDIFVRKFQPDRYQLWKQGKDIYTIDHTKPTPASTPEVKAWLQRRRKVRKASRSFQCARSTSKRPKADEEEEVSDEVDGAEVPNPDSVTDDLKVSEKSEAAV
ALR inh: blocks human ALR sulfhydryl oxidase activity; inhibition, % (no concentration beside the values); hit rate 3.8% among 290,000; purified ALR, DTT oxidation, H2O2 HRP-luminol luminescence; P55789; AID 485317;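 active = mean replicate inhibition above about 79%, with every replicate also reaching it, limit read from the data; inconclusive = only one of the two criteria met; inactive = mean below limit and not every replicate reaching it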
Target sequence (P55789 whole entry, looked up): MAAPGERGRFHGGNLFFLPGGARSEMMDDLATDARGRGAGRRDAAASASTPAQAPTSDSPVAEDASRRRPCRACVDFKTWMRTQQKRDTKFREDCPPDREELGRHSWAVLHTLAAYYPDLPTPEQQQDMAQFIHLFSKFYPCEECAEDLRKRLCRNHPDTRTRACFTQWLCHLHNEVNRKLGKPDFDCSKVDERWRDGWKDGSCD
Of the large screens only hits and unclear results are named; the others gave an inactive call. The list is not random: actives were taken first. Their share in the collection is about 5.4%.

OCCN(CCO)c1ccc2ccccc2c1	ALR inh 98
CC(=O)NC(C)(c1ccccc1)c1nc(-c2cnc3ccccc3c2)cs1 (configuration not stated)	none (no result: beta cell repl, PfM18AAP inh, GASC-1 inh, ALR inh)
CCn1c(SC(=O)NC2CCCCC2)nnc1-c1cccs1	PfM18AAP inh 46.9
O=c1/c(=C/c2ccccn2)sc2nc3ccccc3n12	PfM18AAP inh 36 (no result: ALR inh)
CNS(=O)(=O)c1cccc(C(=O)OCc2csc(-c3ccccc3)n2)c1	ALR inh inconclusive
COc1cc(O)c(C(CCN2CCOCC2)c2ccc(N(C)C)cc2)c(OC)c1 (configuration not stated)	ALR inh 99 (no result: PfM18AAP inh)
Cc1ccccc1Nc1c(-c2ccc(N3CCOCC3)cc2)nc2cnccn12	none (no result: ALR inh)
COc1ccc(CCN(Cc2cccs2)S(=O)(=O)c2ccc(F)cc2)cc1OC	none (no result: Exocytosis inh, beta cell repl, PfM18AAP inh, GASC-1 inh, ALR inh)
COC(=O)[C@]12C[C@H](CC(=O)NCc3cccc4ccccc34)C(=O)N(Cc3ccc4c(c3)OCO4)C1=C[C@H](C(C)(C)C)O[C@@H]2C	none (no result: Exocytosis inh, beta cell repl, PfM18AAP inh, GASC-1 inh, ALR inh)
CCOc1cc(/C=N/Nc2nc(-c3cccs3)c(NC(C)=O)s2)ccc1O	ALR inh 95
COc1ccc(NC(=O)c2sc(SCc3ccccc3)nc2N)cc1	none
CN(C)CC(=O)N[C@@H]1C[C@@H]2O[C@@H](CO)CC[C@@H]2O[C@@H]1CCc1ccc(C#Cc2ccccc2)cc1	none (no result: Exocytosis inh, beta cell repl, PfM18AAP inh, GASC-1 inh, ALR inh)
Cc1cccc(-n2c(-c3ccoc3C)n[nH]c2=S)c1	ALR inh 91.0
COC(=O)C(C(=O)OC)c1ccccc1NS(=O)(=O)c1c(C)cc(C)cc1C	none (no result: beta cell repl, PfM18AAP inh, GASC-1 inh, ALR inh)
Cc1nc2ccc(C(=O)O)cc2c2c1CC(C)S2 (configuration not stated)	ALR inh 100
COCc1c(C(=O)NC2CCCCCC2)oc2ccccc12	ALR inh 89.2
Cc1c(CCOC(=O)CC23CC4CC(CC(C)(C4)C2)C3)sc[n+]1CC(=O)c1ccccc1	Exocytosis inh 96.7
Cc1cnc(NC(=O)CSCc2c(C)noc2C)s1	none (no result: PfM18AAP inh)
COC(=O)C12C=C3CC(c4ccc(OC)cc4)=C3C(=O)N1Cc1[nH]c3ccccc3c1C2 (configuration not stated)	none (no result: Exocytosis inh, beta cell repl, PfM18AAP inh, GASC-1 inh, ALR inh)
COc1nc(Nc2ccc(O)cc2)nc(OC(C(F)(F)F)C(F)(F)F)n1	ALR inh 99
CCOC(=O)N1CCN(C(=O)c2cccc(-n3c(=S)[nH]c4cc(Cl)ccc4c3=O)c2)CC1	ALR inh 79
COc1ccccc1N(CC(=O)Nc1ccc2c(c1)OCCO2)S(C)(=O)=O	none (no result: ALR inh)
O=C(CCC(=O)OCC(=O)c1cccc([N+](=O)[O-])c1)Nc1cccc(Cl)c1Cl	none
CC(=O)CSc1ccc(-c2nc3ccccc3[nH]2)cn1	none
CN1C(=O)[C@@]2(O[C@H]3c4ccccc4C=CN3C3=C2C(=O)CCC3)c2ccccc21	none (no result: Exocytosis inh, beta cell repl, PfM18AAP inh, GASC-1 inh, ALR inh)
NC(=O)C1CCN(C(=O)c2cccc(S(=O)(=O)N3CCc4ccccc4C3)c2)CC1	none
Cc1ccc2c(c1)C1CS(=O)(=O)N(Cc3ccccc3)CN1C2 (configuration not stated)	none (no result: Exocytosis inh, beta cell repl, PfM18AAP inh, GASC-1 inh, ALR inh)
COc1cc(/C=N/N=C2/C(=O)Nc3ccccc32)ccc1O	ALR inh 99
O=C1Nc2ccccc2C1=NN1CCCCCC1	none (no result: beta cell repl, PfM18AAP inh, GASC-1 inh, ALR inh)
COc1ccc(NC(=O)CSc2nccn2-c2cccc(OC)c2)cc1	ALR inh 98
Cc1nc(SC(C)C(=O)c2c(N)n(C)c(=O)n(C)c2=O)c2c(C)c(C)sc2n1 (configuration not stated)	ALR inh 90.6 (no result: PfM18AAP inh)
Cc1ccc(C2C(C#N)=C(N)SC(N)=C2C#N)c(C)c1	none (no result: SMARCA2 act)
COc1ccc(OCC(=O)N/N=C/c2ccc(N(C)C)cc2)cc1	ALR inh 98
CCCN(Cc1ccc(N(CC)CC)cc1)CC1CC1	ALR inh 98
Oc1ccc(-c2nccc(-c3cccs3)n2)cc1	ALR inh 89
COc1cc(CNc2cccc3c2S(=O)(=O)N([C@H](C)c2ccccc2)C[C@@H](COCc2ccccc2)O3)cc(OC)c1OC	none (no result: Exocytosis inh, beta cell repl, PfM18AAP inh, GASC-1 inh, ALR inh)
COc1cccc([C@H]2NC(=O)C/C=C/[C@@H](C)[C@@H](c3cccc(OC)c3)NC(=O)C/C=C/[C@H]2C)c1	none (no result: Exocytosis inh, beta cell repl, PfM18AAP inh, GASC-1 inh, ALR inh)
COC1=C(OC)C(=O)C(Sc2ccc3ccccc3c2)=CC1=O	Exocytosis inh 86 (no result: beta cell repl, PfM18AAP inh, GASC-1 inh, ALR inh)
O=S(=O)(c1ccccc1)N1CCN=C1SCc1ccccc1Cl	ALR inh inconclusive
CC(C(=O)Nc1ccc(C(=O)O)c(O)c1)N1C(=O)/C(=C\c2ccco2)SC1=S (configuration not stated)	PfM18AAP inh 28 (no result: SMARCA2 act)
CCn1c(SCC(=O)N2CCCCC2)nc2c(c1=O)SC(C)C2 (configuration not stated)	none
CC(C)CCCCCCCCc1cccc(O)c1C(=O)O	none (no result: Exocytosis inh, beta cell repl, PfM18AAP inh, GASC-1 inh, ALR inh)
CCOc1cc2c(c3c1C(c1ccccc1)N(S(=O)(=O)c1ccc(C)cc1)C3)C(=O)C=CC2=O (configuration not stated)	Exocytosis inh 73.7 (no result: beta cell repl, PfM18AAP inh, GASC-1 inh, ALR inh)
Cc1ccc(Nc2c(-c3ccccc3O)nc3cnccn23)cc1	ALR inh 99
O=C(COc1ccccc1)Nc1nnc(-c2ccccc2)o1	ALR inh 93
CCOC(=O)N1CCN(c2ccc(Cl)cc2)CC1	none
Fc1ccc2[nH]c3c(N4CCN(c5ccccc5)CC4)ncnc3c2c1	none
Cc1ccc(-c2n[nH]c(=S)n2-c2ccccc2)cc1	none
Cc1csc(NC(=O)c2ccc(COc3ccc(Cl)c(Cl)c3)o2)n1	none (no result: Exocytosis inh, beta cell repl, PfM18AAP inh, GASC-1 inh, ALR inh)
COC(=O)/C(=C/c1ccco1)NC(=O)c1ccccc1	none (no result: ALR inh)
COC(=O)Oc1ccc(/C=N/NC(=O)CSCc2ccccc2Br)cc1OC	ALR inh 98.9
COc1ccc(C2=Nn3c(nnc3C3CCCCC3)SC2)cc1	none (no result: Exocytosis inh, beta cell repl, PfM18AAP inh, GASC-1 inh, ALR inh)
S=c1[nH]cc(-c2ccccc2)n1-c1ccccc1Cl	ALR inh 90
O=C(C1CCCN(S(=O)(=O)c2cccs2)C1)N1CCN(Cc2ccccc2)CC1 (configuration not stated)	none (no result: Exocytosis inh, beta cell repl, PfM18AAP inh, GASC-1 inh, ALR inh)
COc1cc(/C(C)=N/NC(=O)CSc2nc3ccccc3[nH]2)ccc1O	ALR inh 99
COc1cc2[nH]c(C(=O)N3CCN(C)CC3)cc2c(OC)c1OC	none
Cc1ccc(Oc2nc3ccccn3c(=O)c2/C=C(\C#N)C(=O)NC2CCS(=O)(=O)C2)cc1 (configuration not stated)	Exocytosis inh 74
O=C1NN(c2ccccc2)C(=O)C1=Cc1ccccc1	none (no result: beta cell repl, PfM18AAP inh, GASC-1 inh, ALR inh)
C=CC[n+]1c(C)csc1Nc1ccc(C(=O)O)cc1	none
CC(C)c1ccc(O)c(NC(=O)c2ncn[nH]2)c1	PfM18AAP inh 29 (no result: GASC-1 inh)
C=CCn1c(CCn2c3ccccc3c3ccccc32)n[nH]c1=S	none
CCN1C(=O)/C(=C2\C=Cc3ccccc3N2CC)SC1=S	none (no result: ALR inh)
Cc1ccsc1/C=N/N1CCN(c2ccccn2)CC1	ALR inh 99
O=C(CSC(=S)N1CCOCC1)c1cc2ccccc2oc1=O	ALR inh 96 (no result: SMARCA2 act)
